This is part of a sample that, as a whole, favours compounds with a hit. Of some 79,000 tested, about 15% had one in any assay. Unmarked numbers belong to inactive results. The source made the active and inactive calls. Cut-off read from the data, not from the text of the source: active = growth inhibition above about 70%; inactive = the rest.
What was measured:
[1] = NCI Yeast Anticancer Drug Screen. Data for the rad50 strain (AID 155);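 note: 0% = growth of vehicle-only cultures of the same strain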; conditions: S. cerevisiae rad50 strain growth inhibition, hits give high values
Method in brief: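 Compounds were tested on a yeast strain with an engineered DNA damage repair alteration; the reported value is growth inhibition normalised to vehicle treatment.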

[2] = NCI Yeast Anticancer Drug Screen. Data for the mec2-1 strain (AID 157); conditions: S. cerevisiae mec2-1 strain, hits give high values
Method in brief: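 Vehicle-treated cultures served as reference for growth inhibition of compound-exposed mec2-1 yeast.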

[3] = NCI Yeast Anticancer Drug Screen. Data for the sgs1 mgt1 strain (AID 161);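 note: 0% = growth of cultures given vehicle only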; conditions: S. cerevisiae sgs1 mgt1 strain, hits give high values
Method in brief: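 Inhibition of yeast growth, normalised to vehicle-treated controls, is reported for a strain bearing genetic alterations in DNA damage repair.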

[4] = NCI Yeast Anticancer Drug Screen. Data for the cln2 rad14 strain (AID 165);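 note: 0% = growth equal to vehicle treated cultures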; conditions: S. cerevisiae cln2 rad14 strain, hits give high values
Method in brief: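 Each compound was tested on cln2 rad14 yeast. Inhibition of growth was calculated against vehicle-exposed controls.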

[5] = NCI Yeast Anticancer Drug Screen. Data for the bub3 strain (AID 167); conditions: S. cerevisiae bub3 mutant strain, hits give high values
Method in brief: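 Growth of a checkpoint-deficient yeast mutant is measured after compound exposure. Values represent inhibition relative to vehicle.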

[6] = NCI Yeast Anticancer Drug Screen. Data for the mlh1 rad18 strain (AID 175); conditions: S. cerevisiae mlh1 rad18 strain growth inhibition, hits give high values
Method in brief: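 Vehicle-treated cultures served as the reference for growth inhibition in a yeast strain carrying DNA damage repair alterations exposed to each compound.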

[7] = at 5.0 µM (retest, dose inferred, filed as 0.5)
[8] = at 50.0 µM (retest, dose inferred, filed as 5.0)

Row | SMILES | growth inhibition [1, 7] | growth inhibition [1, 8] | growth inhibition ([1]; at 50.0 µM) | growth inhibition [2, 7] | growth inhibition [2, 8] | growth inhibition ([2]; at 50.0 µM) | growth inhibition [3, 7] | growth inhibition [3, 8] | growth inhibition ([3]; at 50.0 µM) | growth inhibition [4, 7] | growth inhibition [4, 8] | growth inhibition ([4]; at 50.0 µM) | growth inhibition [5, 7] | growth inhibition [5, 8] | growth inhibition ([5]; at 50.0 µM) | growth inhibition [6, 7] | growth inhibition [6, 8] | growth inhibition ([6]; at 50.0 µM)
1 | CCSc1nnc(CSc2nc(-c3ccccc3)c(-c3ccccc3)[nH]2)n1-c1ccccc1 | 35% | 35% | 79.1% (active) | 30% | 30% | 68.7% | 32% | 32% | 76.7% (active) | 26% | 26% | 74.5% (active) | 25% | 25% | 63.9% | 28% | 28% | 62.5%
2 | CCCCCCCCCCCCCCCCCC(=O)OCCOCCO | -12% | -16% | -2.4% | -22% | -46% | -0.25% | -10% | -23% | -2.7% | -33% | -21% | 60.8% | -27% | -24% | -13.3% | -28% | -25% | -21.6%
3 | CS(=O)(=O)N1C(=O)C2C3CCC(O3)C2C1=O (centres undefined) | -142% | 91% (active) | 73.5% (active) | -46% | 71% (active) | 57.7% | -61% | 52% | 26.4% | -56% | 73% (active) | 19.5% | -74% | 64% | 40.8% | -145% | 75% (active) | 42.6%
4 | O=C1C(=O)c2ccc(Br)cc2C(O)=C1C(c1ccccc1)c1ccccc1 | 29% | 60% | 25.6% | 28% | 70% (active) | 30.5% | 4% | 74% (active) | 7.4% | 24% | 63% | 14.2% | 36% | 70% (active) | 21.2% | 28% | 69% | 32.5%
5 | O=C(CSc1nnc(Cc2ccccc2)o1)Nc1cccc(Cl)c1 | -20% | 91% (active) | 77% (active) | 14% | 85% (active) | 70% (active) | -2% | 86% (active) | 82.2% (active) | 24% | 91% (active) | 78% (active) | 1% | 95% (active) | 77.5% (active) | 9% | 93% (active) | 78.8% (active)
6 | Cc1ccc(C(=O)OCCN2CCN(c3ccccc3)CC2)c([N+](=O)[O-])c1OCc1ccccc1 | 30% | 66% | 87% (active) | 36% | 43% | 63.9% | 25% | 82% (active) | 89.3% (active) | 24% | 64% | 74% (active) | 28% | 70% (active) | 72.7% (active) | 19% | 78% (active) | 90.6% (active)
7 | CSCS(=O)C[C@H](CO)NC(=O)/C=C/c1c(C)[nH]c(=O)[nH]c1=O (some centres undefined) | 26% | 98% (active) | 84.5% (active) | 26% | 86% (active) | 78.6% (active) | 25% | 98% (active) | 83% (active) | 32% | 95% (active) | 62.7% | 5% | 98% (active) | 88.7% (active) | 25% | 98% (active) | 85.1% (active)
8 | C1=C([P+](c2ccccc2)(c2ccccc2)c2ccccc2)CCCC1 | 22% | 93% (active) | 89.8% (active) | -2% | 91% (active) | 92.2% (active) | 13% | 84% (active) | 88.5% (active) | 24% | 90% (active) | 86.5% (active) | -8% | 92% (active) | 87.5% (active) | 14% | 91% (active) | 91.9% (active)
9 | CC(=O)OC(C#N)CC(C)(C)/[N+]([O-])=[N+](\[O-])C(C)(C)CC(C#N)OC(C)=O (centres undefined) | 6% | 44% | 23.9% | 1% | 46% | 43.5% | 8% | 97% (active) | 77.3% (active) | 14% | 61% | 3.2% | 3% | 79% (active) | 68.1% | 11% | 80% (active) | 80% (active)
10 | Cc1c[n+](CC(=O)c2ccc(I)cc2)c(C)s1 | 0% | 13% | -16.2% | -1% | 2% | 4.1% | -1% | 12% | -2.85% | -4% | -5% | 46.3% | -2% | 9% | 1.7% | -2% | -2% | 16.8%
11 | Nc1c(C(=O)O)cccc1[N+](=O)[O-] | 2% | -1% | -5.1% | 1% | -2% | 9.25% | -1% | -1% | -9.1% | -1% | 3% | 23.2% | 1% | 0% | -2.1% | 1% | 3% | -5.05%
12 | O=C1OC2(CCN(Cc3ccccc3)CC2)C(=O)N1c1cccc(Cl)c1 | -1% | 35% | 79.5% (active) | -8% | 22% | 18.5% | 28% | 58% | 76.5% (active) | 60% | 52% | 40.8% | 14% | 81% (active) | 52.8% | 3% | 37% | 62.5%
13 | CC(C)=CN(C)C (tested in a mixture with another compound) | -120% | 87% (active) | 93.5% (active) | -36% | 91% (active) | 96.7% (active) | -42% | 89% (active) | 91.7% (active) | -55% | 97% (active) | 98.4% (active) | -68% | 83% (active) | 91.2% (active) | -113% | 95% (active) | 95.8% (active)
14 | Oc1ccc(Cc2ccccc2)cc1Cl | -1% | 74% (active) | 47.5% | -2% | 72% (active) | 41.7% | -2% | 78% (active) | 42.8% | -4% | 47% | 95% (active) | -6% | 54% | 97.7% (active) | -1% | 85% (active) | 41.6%
15 | COc1cccc(N2CCN(CC(O)COc3cc4c(c5c3CCCC5)CCCC4)CC2)c1 (centres undefined) | 17% | 95% (active) | 64.2% | 20% | 98% (active) | 48.6% | 34% | 95% (active) | 62.5% | 13% | 94% (active) | 58.8% | 12% | 95% (active) | 95% (active) | 12% | 94% (active) | 54%
16 | CC1(C)OC2C(COC(c3ccccc3)(c3ccccc3)c3ccccc3)OC(n3ccc(=O)[nH]c3=O)C2O1 (centres undefined) | 57% | 92% (active) | 75.9% (active) | 35% | 96% (active) | 53.6% | 43% | 56% | 75.3% (active) | 28% | 75% (active) | 52.1% | 42% | 94% (active) | 72.6% (active) | 52% | 95% (active) | 70.5% (active)
17 | COC(CC[P+](c1ccccc1)(c1ccccc1)c1ccccc1)(C(=O)c1ccccc1)c1ccccc1 (centres undefined) | 91% (active) | 99% (active) | 98.7% (active) | 97% (active) | 99% (active) | 99.7% (active) | 88% (active) | 99% (active) | 99.8% (active) | 90% (active) | 99% (active) | 98.8% (active) | 94% (active) | 100% (active) | 99.7% (active) | 92% (active) | 100% (active) | 99.5% (active)
18 | FC(F)(F)c1ccc(NC(=S)SCc2ccc3c(c2)OCO3)cc1 | -5% | 0% | 74.5% (active) | -5% | -1% | 95% (active) | -3% | 25% | 93.3% (active) | -11% | -15% | 86.3% (active) | -8% | -6% | 87% (active) | -8% | 24% | 93.2% (active)
